Screening data deposited in PubChem BioAssay by National Center for Advancing Translational Sciences (NCATS).
The list is not random: actives were taken first. Their share in the collection is about 21%.
Pf growth 96h: P. falciparum growth inhibition at 96 hour, primary screen for plastid delayed-death inhibitors. P. falciparum luciferase reporter growth, 96 h. Potency, µM (doses to about 28.7 µM), usual class: inhibitors. actives 6.9% (n = 320,000)
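Parasite growth measured via integrated firefly luciferase reporter in P. falciparum. Infected erythrocytes at 2% hematocrit, 0.05% parasitemia final were treated 96 hours at 37 C under 5% CO2, and luminescence was read.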
HCV inh: inhibitors of hepatitis C virus infection; actives 3.4% (n = 340,000); Huh7.5.1 HCVcc-Cre infection, luciferase reporter, 44 h; Potency, µM (top dose mostly 41.8 µM), actives largely listed as inhibitors; AID 651820
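A cell-based infection assay in which seeded cells (1,000 per well) receive test compound after 4 h, are inoculated with HCVcc-Cre at approximately 0.5 moi, and are incubated 44 h before luminescence detection.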
Cycloheximide cs: affects cycloheximide protein synthesis inhibition readout, counter-screen; cell reporter, cycloheximide protein synthesis inhibition counterscreen; actives 12% (n = 300,000); max response, %; AID 2314; in the data active = max response mostly above about 13%, no sharp cut-off; inactive = mostly below about 14%; note: read at 38.3 µM for the half of the compounds with a filed dose
HCMV antiviral: human cytomegalovirus inhibition; actives 4.5% (n = 410,000); AID 1259415; activity change, negative = inhibition, % at 57.5 µM; HFF cells, HCMV-luciferase reporter, 72 h; hits give low values; in the data active = activity change below about -60%; inconclusive = no clear call, values can overlap the other calls; inactive = above about -39%
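Compounds were evaluated in HFFs infected with an HCMV luciferase reporter virus (MOI 1 PFU/cell). Luciferase in lysates collected 72 h post infection served as the replication measure.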
Pf growth 48h: P. falciparum growth inhibition at 48 hours (one generation) | P. falciparum luciferase growth in erythrocytes, 48 h | Potency, µM (doses to about 28.7 µM), most hits filed as inhibitors | actives 5.9% (n = 310,000)
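Cell-based growth assay: transgenic P. falciparum expressing firefly luciferase, cultured in red cells within RPMI 1640 containing 0.5% w/v Albumax, 24 mM bicarbonate and gentamycin. A drop in luciferase activity indicates inhibition.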
Shiga inhibitor: blocks Shiga toxin action in Vero cells. Vero cells, Shiga toxin protein synthesis inhibition reporter. inhibition, % at 38.7 µM. actives 9.2% (n = 290,000); in the data active = inhibition mostly above about 28%, no sharp cut-off; inactive = mostly below about 43%
Numbers stand for hits; n = inactive; u = inconclusive; x = not tested or not shown; [ ] = another dose, or the depositor's remark. Unless noted, calls come from the whole dose curve; as a rule, active = well fitted inhibition curve with a large enough effect; inconclusive = small, poorly fitted or top-dose-only effect, or another doubt; inactive = no such curve, though single readings can be large or run the other way.

SMILES | Pf growth 96h | HCV inh | Cycloheximide cs | HCMV antiviral | Pf growth 48h | Shiga inhibitor
O=C([O-])c1ccc(-[n+]2c(-c3ccccc3)cc(-c3ccccc3)cc2-c2ccccc2)cc1 | u | n | x | n | u | x
COc1ccc(CCNCc2cccn2C)cc1 | 1.5µM | n | n | n | n | n
COc1ccc(/C=N/NC(=O)C(=O)Nc2ccccn2)cc1OC | u | n | n | n | n | n
CC[N+](CC)(CC)CC[C@](O)(c1ccccc1)C1CCCCC1 | 5.7µM | x | x | x | 6.4µM | x
CCn1c(SCC(=O)c2ccc(O)c(O)c2)nnc1-c1ccccc1OC | x | n | n | n | u | n
CCOc1ccc(CCN2C(=S)N([C@@H](CC(C)C)CN3CCCC3CN3C(=S)NC[C@@H]3CC(C)C)C[C@@H]2Cc2ccc(O)cc2)cc1 (some centres undefined) | x | 0.56µM | x | n | x | x
Fc1ccccc1N1CCN(c2ncnc3[nH]ncc23)CC1 | u | 16µM | n | u | n | n
CCCC(=O)Nc1ccc(NC(=O)c2ccccc2OC)cn1 | n | n | n | n | u | n
C[N+]1(C)CCC(OC(=O)C(O)(c2ccccc2)C2CCCC2)C1 (centres undefined) | x | n | x | -90 | x | x
CS(=O)(=O)n1nc(-c2ccco2)nc1NCc1ccccc1Cl | x | x | x | n | x | x
Cc1cccc(-c2nnc(SCC#N)n2-c2ccccc2)c1 | n | n | n | n | n | n
CC(O)C1C=CC=CC(=O)OC2CC3OC4C5OC5(C)CCC4(COC(=O)C4OC4(C)C(O)CO1)C2(C)C31CO1 (centres undefined) | x | x | x | -96 | x | x
Cc1ccccc1Nc1nc(CSc2nnc(-c3ccoc3C)n2C)cs1 | n | n | 21 | n | n | n
CCC1(CC)N([O-])C(C)=C(c2ccccc2)[N+]1=O | n | n | n | n | n | n
COc1ccc(S(=O)(=O)N2CCCCC2)cc1NC(=O)Cc1c[nH]c2ccccc12 | 8.3µM | u | n | n | u | n
CCc1ccc(NC(=O)c2cccc(N3CCCS3(=O)=O)c2)cc1 | x | x | x | n | x | x
N#Cc1c(NCCCO)nc(-c2ccco2)c2c1CCCC2 | u | 10µM | n | n | x | n
O=C(NCc1ccccc1)Nc1cccn(Cc2ccccc2Cl)c1=O | u | 13µM | n | u | u | 50
Cc1ccc(C)c(NC(=O)CN(Cc2ccccc2)S(=O)(=O)c2ccc3nc(C)sc3c2)c1 | x | x | x | n | x | x
Cc1cc(NC(=O)CSc2nc3c(cc2C#N)CCCC3)no1 | n | n | 38.5 | n | n | 48.9
C/C=C1\COC(C(=O)NC)(C(F)(F)F)C=C1C=C1CCCCC1 (centres undefined) | x | x | n | x | x | n
Cc1cc(NC(=O)COC(=O)C2CCN(S(=O)(=O)c3ccccc3)CC2)c([N+](=O)[O-])cc1C | n | n | n | n | n | n
COc1ccccc1/C=C(/CC(=O)NCc1ccc2c(c1)OCO2)c1nc2ccccc2s1 | u | n | 20 | n | n | 67
C/C(=N\NC(=O)c1ccccc1)c1ccccc1Br | n | n | 58 | n | n | 67
Cc1cc(N2CCN(C(C(=O)NC3CCCC3)C(C)C)CC2)c2ccccc2n1 (centres undefined) | x | x | x | n | x | x
SMILES | Pf growth 96h | HCV inh | Cycloheximide cs | HCMV antiviral | Pf growth 48h | Shiga inhibitor
COc1cccc(NC(=O)C2CCN(c3ccc(Sc4ccc(C)cc4)nn3)CC2)c1 | x | x | x | n | x | x
O=C(COc1ccccc1)NNc1nc2ccccc2s1 | n | n | 34 | n | n | 63
FC(F)(F)c1ccc(Oc2ccc3ccccc3c2Br)nc1 | 2.9µM | u | n | n | u | n
Cc1cccc(NC(=O)c2sc3nc(-c4ccc(F)cc4)cn3c2C)n1 | n | u | n | n | n | n
Cc1ccc2[nH]c(-c3ccccc3)c(CN(C)C)c(=O)c2c1 | u | n | 41 | n | u | n
O=C(O)COc1ccccc1/C=N/NC(=O)c1cc2ccccc2cc1O | n | n | n | n | n | n
CCCN1CCN(C(=O)c2noc3c2COc2ccc(C)cc2-3)CC1 | n | n | 17 | n | n | 54
CCOC(=O)COc1nc(OC)nc(N2CCOCC2)n1 | 2.6µM | n | n | n | n | n
Cn1c(=O)c2cc(NC(=S)NCc3ccccc3F)ccc2n1Cc1cccc(C(F)(F)F)c1 | x | x | x | -69 | x | x
Cc1cccc(Nc2nc(N)c([N+](=O)[O-])c(NCCO)n2)c1 | u | n | n | n | u | n
COc1ccc(Nc2nc3ccccc3n3cnnc23)cc1Cl | u | u | 35 | n | x | n
COC(=O)C1=C(c2ccc(F)cc2OCc2ccccc2)C[C@@H]2CC[C@H]1N2C(=O)NCc1cccc(OC)c1 | u | u | x | n | 9.3µM | x
C=CCc1ccc(OCCCN2CCCC(C)C2)c(OC)c1 (centres undefined) | n | 25µM | 22 | n | x | n
CCCn1c(SCC(=O)N2CCc3ccccc32)nnc1-c1ccco1 | u | n | n | n | u | n
O=C(C=Cc1ccccc1)NCCNC(=O)C=Cc1ccccc1 | x | n | x | -69 | x | x
CCc1ccc(S(=O)(=O)c2nnn3c2nc(NC2CCCCCC2)c2sccc23)cc1 | x | x | x | n | x | x
COc1ccccc1CCC(=O)Nc1ccc2c(c1)c(=O)n(C)n2Cc1ccc(F)cc1 | x | x | x | n | x | x
CCN1CCN(CCCCSc2ccccc2)CC1 | u | n | n | x | n | n
OC(CC#CCN1CCCCCC1)(c1ccccc1)C1CCCC1 (centres undefined) | 2.9µM | n | n | n | u | n
CCn1c(N)cc(=O)[nH]c1=S | x | n | x | n | x | x
O=C(O)CCC(=O)Nc1ccc(-c2nnc(-c3ccco3)o2)cc1 | n | n | n | n | x | n
Cc1ccc(OCCNC(=O)CNC(=O)c2ccccc2Cl)cc1 | n | n | x | n | n | x
Cc1cccc(-c2nnc(SCc3nc4ccccc4[nH]3)n2Cc2ccco2)c1 | u | u | n | -61 | u | n
CC(=O)NC1=C(NC2CCS(=O)(=O)C2)C(=O)c2ccccc2C1=O (centres undefined) | u | 7.1µM | n | n | 10µM | n
Cc1cc(O)ccc1Cl | n | x | x | n | n | x
SMILES | Pf growth 96h | HCV inh | Cycloheximide cs | HCMV antiviral | Pf growth 48h | Shiga inhibitor
O=C(Nc1cccc(-c2cnc3ccccc3n2)c1)c1ccncc1 | n | u | 23 | n | u | n
COc1ccc(S(=O)(=O)N2CCc3ccccc32)cc1C(=O)NCCc1ccc(S(N)(=O)=O)cc1 | x | n | x | n | x | x
CCCS(=O)(=O)Nc1cc(-c2cn3cccc(C)c3n2)ccc1C | x | x | x | n | x | x
CC(=O)Nc1cccc(NC(=O)c2ccc3[nH]c(C)c(C)c3c2)c1 | n | n | 20 | n | n | 56
COc1cccc(NC2=C(NCCO)C(=O)c3ccccc3C2=O)c1 | n | n | 11 | n | n | x
COc1cccc(/C=N/NC(=O)c2ccc(-n3cnnn3)cc2)c1 | n | n | x | n | n | x
Nc1cccc(/C=C/c2ccncc2)c1 | n | n | 20 | n | n | 59
